Our source for the IC50 and inhibition values is PubChem BioAssay AID2501 (Southern Research Specialized Biocontainment Screening …, 2010).

Screen size: about 2,200 compounds; about 1,200 (55%) were called active. So high a share suggests a set chosen from earlier hits. This is one part of the list. A number with no mark means an inactive call. Cut-off not given; nearly all actives show IC50 up to about 92 µM.

The assay can be described thus: counter assay for TAg ATPase ADP read-out – biochemical, ADP-Hunter, fluorescence, counter-screen (AID 2501).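 Further: purified T antigen ATPase.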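 On inhibition: 0% = enzyme with vehicle and 100% = reference inhibitor wells; higher means more inhibition.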 The conditions noted are these: series mostly up to 100 µM. (The purpose of a counterscreen is to sort out artefacts and off-target activity.)
Take `CC(C)=CCc1c(O)c(CC=C(C)C)c2c(c1O)-c1cc(O)c(O)cc1CC2`: the IC50 (as a rule, the midpoint of a concentration-inhibition curve) is “inactive”. With `CCOc1ccc(N2Nc3n[nH]c(N)c3N2)cc1`, the half-maximal inhibitory concentration (IC50) is 5.65 µM (active).

With `O=C(CCc1ccc(O)c(O)c1)NNC(=S)Nc1ccc(Br)cc1Cl`, the concentration for half-maximal inhibition (IC50) was 19.5 µM (active). With `CCN(CC)c1ccc(NC(=O)COC(=O)c2ccc3ccccc3n2)cc1`, the IC50 is 2.2 µM (active). Regarding `Nc1cc(C(=O)O)ccc1Nc1ccccc1`, the IC50 was 5.63 µM (active). Still for that read-out and setting: the entry for `Cc1cc(NS(=O)(=O)c2ccc(NC(=O)Nc3ccc4c(c3)OCO4)cc2)no1` is “inactive”; for `CN1CCc2cccc3c2[C@H]1Cc1ccc(O)c(O)c1-3` it is “inactive”; for `COc1cc(/C=C2/C(=N)N3C(=NC2=O)SN=C3S(C)(=O)=O)ccc1OS(=O)(=O)c1ccc(C)cc1` it is “inactive”. On to `Cc1ccc(NC(=O)CNC(=O)c2cccs2)nc1`, for which the IC50 result is “inactive”. Take `COc1cccc(C(c2sc3nc(C)nn3c2O)N2CCN(c3ccccc3F)CC2)c1` (stereo not given): the IC50 entry was “inactive”. Regarding `O=c1cc(CN2CCN(Cc3ccc(F)cc3)C(CCO)C2)[nH]c2ccccc12` (stereo not given), the IC50 entry is “inactive”.

For `Oc1ccc(-c2nc(-c3ccc(F)cc3)c(-c3ccncc3)[nH]2)cc1`, the IC50 is 8.21 µM (active). Consider `COc1cc(SC#N)ccc1N=Cc1c(C)[nH]n(-c2ccc(C)cc2C)c1=O`, for which the IC50 result is “inactive”.

For `Cc1ccc(/C=c2\sc3nc(-c4ccco4)nn3c2=O)o1`, the IC50 result is “inactive”.

As for `Cc1cc(-c2nnc(SCc3ccccn3)o2)no1`, the IC50 entry was “inactive”.

On to `CCc1cc2c(Nc3ccc(O)cc3)nc(C)nc2s1`, for which the IC50 is 4.69 µM (active). With `O=C(NO)c1ccc(C(=O)N(C2CCCCC2)C2CCCCC2)cc1`, the IC50 entry was “inactive”.

On to `CCOc1ccccc1N1CSC2=C(C#N)C(c3c(OC)ccc4ccccc34)CC(=O)N2C1` (stereo not given), for which the IC50 is 81.2 µM (active). With `CCN(C(=O)CN1CCN(c2ccc(O)cc2)CC1)c1c(N)n(Cc2ccccc2)c(=O)[nH]c1=O`, the IC50 is 4.79 µM (active).

For the compound `Oc1ccc(-c2nc3ncccn3c2Nc2ccc3c(c2)OCO3)cc1`, the IC50 was 5.13 µM (active). In the case of `N=C1/C(=C\c2ccc(Br)o2)C(=O)N=C2SC(CC(=O)N3CCCCC3)=NN12`, the IC50 result was “inactive”. On the same count and under the same terms, the entry for `NNc1nc(-c2ccccc2)nc(-c2ccccc2)c1Br` is “inactive”; for `CC(=O)Nc1ccccc1O` it is 2.63 µM (active).

As to `COc1ccc(S(=O)(=O)N(CC(=O)NCc2ccccn2)c2ccc(Cl)cc2)cc1`, the IC50 entry is “inactive”.

`CCS(=O)(=O)N1CCC(C(=O)NCCN2CCOCC2)CC1`: the inhibition – broadly, the drop in the measured response relative to a control, in per cent – was 20.6% [at 50 µM]. On to `Oc1ccc(/C=N/N2CCN(c3ccccn3)CC2)cc1`, for which the IC50 was 10.4 µM (active). On the same count and under the same terms, in the case of `CCCC[n+]1c2ccccc2cc2ccccc21` it was “inactive”; in that of `Oc1ccc2ccccc2c1N=Nc1ccccc1F`, 7.8 µM (active). In the case of `CCN(CC)c1ccc(NC(=O)CSc2nnc(N)s2)cc1C`, the concentration for half-maximal inhibition (IC50) was 8.65 µM (active).

Regarding `Cc1c(Cl)cccc1NC(=S)N(CCN(C)C)C(C)c1ccco1` (stereo not given), the IC50 entry is “inactive”.

For the compound `O=C(O)/C=C/C(=O)Nc1ccc(Cl)cc1C(=O)c1ccccc1`, the IC50 result was “inactive”. Regarding `C[C@@H]1NC(=O)[C@H](CCC(N)=O)NC(=O)c2cc([N+](=O)[O-])cc(I)c2NCC[C@@H](C(N)=O)NC1=O`, the IC50 entry is “inactive”. In the case of `COc1cc(NS(=O)(=O)c2ccc(NC(=S)NC(=O)/C=C/c3ccco3)cc2)ncn1`, the IC50 entry was “inactive”. As for `S=c1[nH]nc(-c2cc(-c3ccco3)[nH]n2)n1-c1ccccc1Cl`, the IC50 is 6.42 µM (active). As for `COc1cc(C(=O)N/N=C2\CCS(=O)(=O)c3ccc(F)cc32)cc(OC)c1OC`, the IC50 entry is “inactive”. In the case of `Cc1nc(-c2ccc(O)c(O)c2)cs1`, the IC50 is 6.64 µM (active). On to `O=C1/C(=C/c2ccco2)SC(=S)N1CCC(=O)N1CCCCC1CCO` (stereo not given), for which the IC50 result is “inactive”. In the case of `COc1cc(/C=N/NC(=O)C2COc3ccccc3O2)ccc1O` (stereo not given), the IC50 is 3.2 µM (active). On the same count and under the same terms, the entry for `Cc1cc(Cl)ccc1OCCn1cncn1` is “inactive”. Same read-out and setting: in the case of `CCOC(=O)N1CCC(NC(=O)c2cnn3c2NC(c2ccco2)CC3C(F)(F)F)CC1` (stereo not given) it was “inactive”; in that of `CC(=O)c1cc2c(O)c(O)ccc2o1`, 7.04 µM (active).

Take `O=c1c2c([N+](=O)[O-])cc([N+](=O)[O-])cc2sn1Cc1ccccc1`: the half-maximal inhibitory concentration (IC50) was 77.3 µM (active).

As for `CN(C(=O)c1ccccc1C(=O)OCC(=O)NCc1cccs1)C1CCCCC1`, the IC50 is 44.1 µM (active). Same read-out and setting: in the case of `Cc1ccc(NC(=O)COc2ccc(/C(N)=N/O)cc2)cc1C` it was 29.6 µM (active); in that of `CC(O)CCc1ccc(O)cc1` (stereo not given), 8.46 µM (active); in that of `Nn1c(SCC(=O)NC(=O)Nc2ccc3c(c2)OCCO3)nnc1C1CC1`, “inactive”. In the case of `COc1ccccc1NC(=O)c1c([N+](=O)[O-])cnn1C`, the IC50 result is “inactive”.

On to `COc1ccccc1N/C=C/C(=C(C#N)C#N)N(C)C`, for which the IC50 result was “inactive”. On the same count and under the same terms, in the case of `COc1cc(/C=C2\SC(=S)N(C(C(=O)O)c3ccccc3)C2=O)ccc1O` (stereo not given) it was 7.98 µM (active). Turning to `CCCn1c(SC(C)C(=O)O)nc2ccccc21` (stereo not given), the IC50 entry is “inactive”. `CCS(=O)(=O)c1ncc(Cl)c(C(=O)Nc2ccc(S(=O)(=O)N3CCC(C)CC3)cc2)n1`: the IC50 result is “inactive”. Still for that read-out and setting: the figure for `COc1cc(/C=N/NC(=O)CCn2nc(C)cc2C)ccc1O` is 6.73 µM (active); for `CCOc1cc(/C=C2\C(=O)NN(c3ccccc3)C2=O)cc([N+](=O)[O-])c1O` it is 6.78 µM (active).

Turning to `O=Cc1sc(=O)n(Cc2cccc(C(=O)O)c2)c1Cl`, the IC50 result is “inactive”.

As to `COc1cc(/C=C/C(=O)OCC(=O)Nc2ccc(S(N)(=O)=O)cc2)ccc1O`, the 50% inhibitory concentration (IC50) is 12.2 µM (active). Still for that read-out and setting: in the case of `CCN(CC)S(=O)(=O)c1ccc(N2CCCCC2)c(NC(=O)/C=C/c2cc(OC)c(OC)c(OC)c2)c1` it was “inactive”. Same read-out and setting: in the case of `COc1cccc(/C=N/n2c(-c3cc(C)[nH]n3)n[nH]c2=S)c1O` it was 13.2 µM (active). In the case of `O=S(=O)(Nc1ccc2c(c1)nc1n2CCOC1)c1ccccc1`, the IC50 result was “inactive”. On to `COc1cccc(CN2CCNC(=O)C2CC(=O)NCc2cn3ccccc3n2)c1OC` (stereo not given), for which the IC50 result is “inactive”. In the case of `N=C1/C(=C\c2ccc(-c3cccc(C(=O)O)c3)o2)C(=O)N=C2SC=C(c3ccccc3)N12`, the IC50 entry was “inactive”.

Turning to `CC(NCC(=O)Nc1cc(S(=O)(=O)N2CCCCCC2)ccc1Cl)c1ccccc1` (stereo not given), the IC50 result is “inactive”. In the case of `COCCCNC(=S)N/N=C/c1ccc(O)cc1`, the IC50 was 1.83 µM (active). For `C/C=C/C=C/C(=O)Nc1cccc(C2=NOC3(C2)C[C@H](C(N)=O)N(C(=O)CC(c2ccccc2)c2ccccc2)C3)c1` (stereo not given in full), the IC50 entry was “inactive”.

As for `COc1cc(/C=C/C(=O)OCC(=O)N2CC(=O)Nc3ccccc32)ccc1O`, the half-inhibitory concentration (IC50) was 6.1 µM (active). Turning to `Cc1ccc(N2CSC3=C(C#N)C(c4cccs4)CC(=O)N3C2)cc1` (stereo not given), the IC50 was 23.6 µM (active). For `Cc1cc(-c2nc3c4c5c(sc4[nH]c(=O)n3n2)CCC5)c(C)o1`, the IC50 result is “inactive”. As for `COc1ccccc1CNC(=O)c1ccc(CS(=O)Cc2cccc(Cl)c2)o1` (stereo not given), the 50% inhibitory concentration (IC50) was 12.8 µM (active). Same read-out and setting: in the case of `CCOC(=O)CNc1c(-c2ccc(O)cc2)nc2ccc(Cl)cn12` it was 2.95 µM (active); in that of `N=C1/C(=C\c2ccc(SCc3ccco3)o2)C(=O)N=C2SC=NN12`, “inactive”; in that of `Cc1c(N2C(=O)/C(=C\c3ccccc3O)SC2=S)c(=O)n(-c2ccccc2)n1C`, 54.7 µM (active). Take `Cc1csc(N/N=C/c2ccc(O)c([N+](=O)[O-])c2)n1`: the half-inhibitory concentration (IC50) is 13.2 µM (active). The same measure, in the same setting: in the case of `COc1ccc(N2CSC3=C(C#N)C(c4ccc(OC)c(OC)c4)CC(=O)N3C2)c(OC)c1` (stereo not given) it was 24.8 µM (active); in that of `CC(C)(C)CC(=O)NC(=S)Nc1ccccc1[N+](=O)[O-]`, “inactive”; in that of `C[C@H](CCC(=O)O)[C@H]1CC[C@H]2[C@@H]3CC[C@@H]4C[C@H](O)CC[C@]4(C)[C@H]3CC[C@]12C`, “inactive”. Same read-out and setting: the figure for `COc1ccc(N2CSC3=C(C#N)C(c4cccc(OC)c4OC)CC(=O)N3C2)cc1` (stereo not given) is 5.84 µM (active); for `COc1cccc2c1NC(C(=O)O)C1CC=CC21` (stereo not given) it is “inactive”. Turning to `COc1cc(OC)c2c(c1O)OC(c1ccccc1)CC2=O` (stereo not given), the IC50 entry is “inactive”. In the case of `CCN1/C(=C/C=C/c2sc3ccccc3[n+]2CC)Sc2ccccc21`, the IC50 entry is “inactive”.

Take `COc1ccc(NC(=O)c2c(Cl)cnn2C)c(C)c1`: the IC50 result was “inactive”. Turning to `COc1cc(-c2cc(=O)c3c(O)c(OC)c(OC)c(O)c3o2)ccc1O`, the IC50 result was “inactive”. Regarding `C(=Nc1ccc(N2CCOCC2)cc1)c1c[nH]c2ccccc12`, the IC50 is 7.55 µM (active). For the compound `COC(C(=O)N/N=C(\C)CC(=O)Nc1ccc(N(C)C)cc1)c1ccccc1` (stereo not given), the IC50 is 6.98 µM (active). In the case of `COc1cc(/C=C2\SC(=S)N(NS(=O)(=O)c3ccccc3)C2=O)ccc1O`, the 50% inhibitory concentration (IC50) is 12.1 µM (active).

For the compound `Oc1ccc(C=Nc2ccc(N3CCOCC3)cc2)c(O)c1`, the IC50 is 2.33 µM (active). Turning to `COc1ccc(C2CC(=O)C(C(c3ccc(O)cc3)C3C(=O)CC(c4ccc(OC)cc4)CC3=O)C(=O)C2)cc1` (stereo not given), the IC50 entry was “inactive”. Take `Oc1ccc(-c2csc(Nc3ncccn3)n2)cc1O`: the concentration for half-maximal inhibition (IC50) is 10.2 µM (active). `NNC(=O)C(=O)Nc1ccc(O)cc1`: the IC50 was 5.13 µM (active).

`COc1ccc(N=Cc2nc(-c3ccccc3)oc2OC(C)=O)cc1`: the IC50 entry was “inactive”. Same read-out and setting: in the case of `COc1ccc(N=Nc2c(N)n[nH]c2N)cc1` it was 6.12 µM (active); in that of `N#C/C(=C\c1ccc(O)c(O)c1)C(=O)NCc1ccccc1`, 7.7 µM (active). For the compound `CCn1c(SCC(=O)c2ccc(O)c(O)c2)nnc1-c1ccccc1OC`, the IC50 is 3.84 µM (active). For `CCOC(=O)NC(=O)C(=CNc1cccc(C)c1)C(=O)NC(=O)OCC`, the IC50 entry is “inactive”. In the case of `Oc1cccc(/C=N/NC(=S)NCCN2CCOCC2)c1O`, the IC50 was 7.38 µM (active).

For `Nc1ccc(Sc2ccccc2CC(=O)O)cc1`, the concentration for half-maximal inhibition (IC50) was 16.9 µM (active). As to `CC(C)N=C(NC#N)SCc1ccc(Br)cc1`, the IC50 result is “inactive”. The same measure, in the same setting: the entry for `O=C(O)C1=CC(=C(c2ccc(O)c(C(=O)O)c2)c2ccc(O)c(C(=O)O)c2)C=CC1=O` is “inactive”. With `Cn1ccnc1SCC(=O)Nc1cccc(C(F)(F)F)c1`, the IC50 result is “inactive”. On the same count and under the same terms, the entry for `Cc1ccc(-c2c3c([nH]c(=S)c2C#N)CCCC3)o1` is “inactive”; for `O=C1NC(=S)S/C1=C/c1ccc(N2CCOCC2)o1` it is 18.9 µM (active); for `Cc1ccc(NC(=O)CCSc2nnc(Cc3ccccc3)o2)cc1` it is “inactive”. On the same count and under the same terms, the entry for `Cc1ccc(-c2cc(C(=O)NCc3ccco3)c3ccccc3n2)o1` is “inactive”; for `Cc1oc(-c2cccs2)nc1CN1CCN(C(C)C)C(CCO)C1` (stereo not given) it is “inactive”. On to `O=C(CCC(=O)N1CCN(c2ccccc2F)CC1)N1CCN(c2ccccc2)CC1`, for which the IC50 entry was “inactive”. On the same count and under the same terms, in the case of `Cc1ccc(S(=O)(=O)Nc2c(O)ccc3ccccc23)cc1` it was 70.6 µM (active); in that of `O=c1c2c(-c3ccco3)csc2nc(SCc2cn3cccnc3n2)n1-c1ccccc1`, “inactive”.
